This is an account of results in PubChem BioAssay (Tox21).

The experiment addresses Gonadotropin-releasing hormone receptor (Homo sapiens) (UniProt P30968). Nature of the experiment: Human gonadotropin-releasing hormone receptor (GnRHR) small molecule agonists, calcium flux assay in GnRHR-HEK293 cells (AID 1920063). Further: nearly all actives have a fitted effect of over 35% in size. The gist of the method: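 Agonist activity was measured as intracellular calcium flux in HEK293 cells engineered to stably express human GnRHR. After dye loading for 1 hour at 37 C, compounds in DMSO were added and fluorescence was followed for 3 minutes.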

Values without a mark were called inactive. Entries that show only a call come without a potency. The source made the active and inactive calls. The call rests on the fitted dose curve.
Potency means the concentration at half of the fitted maximal effect.

Sequence of Gonadotropin-releasing hormone receptor (Homo sapiens) (P30968 whole entry, looked up): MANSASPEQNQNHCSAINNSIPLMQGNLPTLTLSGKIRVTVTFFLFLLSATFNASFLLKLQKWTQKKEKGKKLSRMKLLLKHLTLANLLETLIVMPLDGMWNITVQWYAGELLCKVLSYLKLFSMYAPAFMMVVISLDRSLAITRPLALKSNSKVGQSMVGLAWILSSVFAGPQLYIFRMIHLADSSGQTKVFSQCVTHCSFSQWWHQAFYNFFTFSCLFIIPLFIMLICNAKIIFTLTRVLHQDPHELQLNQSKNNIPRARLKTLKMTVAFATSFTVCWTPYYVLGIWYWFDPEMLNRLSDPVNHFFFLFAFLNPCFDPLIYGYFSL

In the case of `O=[N+]([O-])c1cncn1CCN1CCOCC1`, the Potency entry is “inactive”.
As for `CC1C(C)(C)C2=C(C(=O)CCC2)C1(C)C` (configuration not stated), the Potency result was “inactive”.
In the case of `CC(C)CC(C)(O)C#CC(C)(O)CC(C)C` (configuration not stated), the Potency entry is “inactive”.
Same read-out and setting: in the case of `CCCCCCCCSCC` it was “inactive”.
Turning to `C1CSCCS1`, the Potency result is “inactive”.
Same read-out and setting: the same measure for `C=C(C)[C@@H]1CCC2=CCC[C@@H](C)[C@]2(C)C1`: “inactive”.
As for `N#CCC(=O)O`, the Potency result was “inactive”.
The same measure, in the same setting: in the case of `CC(C)(C)OC=O` it was “inactive”; in that of `CC12CCC(C1)C(C)(C)C2O` (configuration not stated), “inactive”.
The same measure, in the same setting: in the case of `CC(=O)OCC(=O)Nc1cc(C#N)cc(NC(=O)COC(C)=O)c1Cl` it was “inactive”.
The same measure, in the same setting: the same measure for `NS(=O)(=O)c1cc2c(cc1C(F)(F)F)NC(Cc1ccccc1)NS2(=O)=O` (configuration not stated): “inactive”; for `CC(C)=CCCC(C)O` (configuration not stated): “inactive”; for `CC(C=O)Cc1ccc(C(C)(C)C)cc1` (configuration not stated): “inactive”.
As to `N#Cc1ccc(C2CCCc3cncn32)cc1` (configuration not stated), the Potency result was “inactive”.
On the same count and under the same terms, in the case of `O=Nc1ccc(NO)cc1` it was “inactive”; in that of `O=Cc1cc2ccccc2o1`, “inactive”.
As for `C=CC(=O)OCCOC1C2CCC1C1CC=CC12` (configuration not stated), the activity change is -0.687% [at 11.8 µM, hits give high values].
Consider `O=C(CCN1CCN(CCO)CC1)N1c2ccccc2Sc2ccc(C(F)(F)F)cc21`, for which the Potency result is “inactive”.
Still for that read-out and setting: in the case of `COc1cccc2c1C(=O)c1c(O)c3c(c(O)c1C2=O)C[C@@](O)(C(C)=O)C[C@@H]3O[C@H]1C[C@H](N)[C@H](O)[C@H](C)O1` it was 34.9 µM (active); in that of `CCSC(=O)N(CC)CC`, “inactive”.
The same measure, in the same setting: in the case of `COc1ccc2cc1Oc1cc3c(cc1OC)CC[N+](C)(C)[C@H]3Cc1ccc(cc1)Oc1c(OC)c(OC)cc3c1[C@@H](C2)[N+](C)(C)CC3` it was “inactive”; in that of `OCCOCCOCCOCCOCCO`, “inactive”.
Consider `NC(=O)NNc1ccccc1`, for which the Potency result is “inactive”.
On the same count and under the same terms, the same measure for `Clc1cccc(Cl)c1NC1=NCCN1`: “inactive”; for `CC(C)(O)C(=O)O`: “inactive”; for `CC(CO)c1ccccc1` (configuration not stated): “inactive”.
The same measure, in the same setting: the same measure for `OCCN1CCNCC1`: “inactive”.
`CCOC(=O)c1cc(=O)c2c(OCC(COc3cccc4oc(C(=O)OCC)cc(=O)c34)OC(=O)[C@@H](N)CCCCN)cccc2o1`: the Potency entry was “inactive”.
Same read-out and setting: the same measure for `CC(C)(C)NC[C@H](O)COc1nsnc1N1CCOCC1`: “inactive”.
The same measure, in the same setting: in the case of `Clc1nc2ccccc2s1` it was “inactive”; in that of `CCC(=O)Nc1cccc(N)c1`, “inactive”.
Same read-out and setting: in the case of `Cn1c(=O)c2c(ncn2C)n(C)c1=O` it was “inactive”; in that of `O=C(c1ccc(OCCN2CCCCC2)cc1)c1c(-c2ccc(O)cc2)sc2cc(O)ccc12`, “inactive”; in that of `NCCCN1CCN(CCCN)CC1`, “inactive”.
Consider `O=S(=O)(O)CCS`, for which the Potency result was “inactive”.
Turning to `Cc1ccccc1S(N)(=O)=O`, the Potency entry is “inactive”.
With `COCC(O)CO` (configuration not stated), the Potency result was “inactive”.
The same measure, in the same setting: in the case of `CCCCCCCCCOCC1CO1` (configuration not stated) it was “inactive”.
In the case of `NC1CCCCC1N` (configuration not stated), the Potency result was “inactive”.
On the same count and under the same terms, the same measure for `CCC(CO)CO`: “inactive”.
Still for that read-out and setting: the same measure for `CC/C=C/CCO`: “inactive”.
As for `Nc1cc(C(Cl)=C(Cl)Cl)c(S(N)(=O)=O)cc1S(N)(=O)=O`, the Potency result is “inactive”.
Same read-out and setting: the same measure for `O`: “inactive”.
As for `CC(=O)S[C@H](C(=O)N[C@H]1Cc2ccccc2[C@H]2CCC[C@@H](C(=O)O)N2C1=O)C(C)C`, the Potency result is “inactive”.
As for `Cc1ccc(C(=O)O)cc1`, the Potency result was “inactive”.
In the case of `NC(=O)c1cccc([N+](=O)[O-])c1`, the Potency entry was “inactive”.
On to `NC(=O)c1ncn([C@@H]2O[C@H](CO)[C@@H](O)[C@H]2O)c1O`, for which the Potency result was “inactive”.
